# Counter-ions that a name gives are not always drawn.
# Tested on: Saccharomyces cerevisiae BY4741 SeMeCo community
# Assay: z-score of prototroph abundance vs DMSO median; higher = larger share of this subpopulation than in DMSO controls
# Details: 10 µM; 24 h; SM minimal medium; subpopulation (auxotrophy): Prototroph
# Procedure: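 Fluorescent four-plasmid SeMeCo (self-establishing metabolically cooperating S. cerevisiae BY4741 community; plasmids pH-mRuby2, pL-mWasabi, pU-eCFP, pM-TagRFP657) was grown 24 h in minimal SM medium with each Selleck FDA-approved drug at 10 µM in 384-well plates. Cells were fixed and imaged by high-content confocal microscopy. For each auxotrophic subpopulation (and the prototroph), a z-score gives the deviation from the DMSO vehicle-control population median.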
row,Structure (SMILES),z-score of prototroph abundance
1,OC(Cn1cncn1)(Cn1cncn1)c1ccc(F)cc1F [Fluconazole],2.13
2,N[C@@H]1CN(c2c(F)cc3c(=O)c(C(=O)O)cn([C@@H]4C[C@@H]4F)c3c2Cl)CC12CC2 [Sitafloxacin Hydrate],-1.39
3,Oc1cccc(O)c1 [Resorcinol],0.94
4,CCN(CC)CCOc1ccc(C(=C(Cl)c2ccccc2)c2ccccc2)cc1 [Clomifene citrate],-1.75
5,CNCCCN1c2ccccc2CCc2ccccc21 [Desipramine Hydrochloride],-0.16
6,CO/N=C(\C(=O)N[C@@H]1C(=O)N2C(C(=O)O)=CCS[C@H]12)c1csc(N)n1 [Ceftizoxime],0.78
7,CNCC[C@@H](Oc1ccccc1C)c1ccccc1 [Atomoxetine HCl],0.61
8,C[C@H]1O[C@@H](O[C@H]2[C@@H](O)C[C@H](O[C@H]3[C@@H](O)C[C@H](O[C@H]4CC[C@@]5(C)[C@H](CC[C@@H]6[C@@H]5C[C@@H](O)[C@]5(C)[C@@H](C7=CC(=O)OC7)CC[C@]65O)C4)O[C@@H]3C)O[C@@H]2C)C[C@H](O)[C@@H]1O [Digoxin],0.39
9,CCCCCCCCCCCCCCCC[N+](C)(C)C [Cetrimonium Bromide (CTAB)],-15.6
10,Clc1ccccc1C(c1ccccc1)(c1ccccc1)n1ccnc1 [Clotrimazole],-9.07
11,CN1CCC(=C2c3ccccc3CCc3sccc32)CC1 [Pizotifen Malate],0.02
12,CN(C)C(=O)COC(=O)Cc1ccc(OC(=O)c2ccc(NC(=N)N)cc2)cc1 [Camostat Mesilate],0.66
13,CCCCCCCCCC(=O)NC1C(Oc2c3cc4cc2Oc2ccc(cc2Cl)C(OC2OC(CO)C(O)C(O)C2NC(C)=O)C2NC(=O)C(NC(=O)C4NC(=O)C4NC(=O)C(Cc5ccc(c(Cl)c5)O3)NC(=O)C(N)c3ccc(O)c(c3)Oc3cc(O)cc4c3)c3ccc(O)c(c3)-c3c(OC4OC(CO)C(O)C(O)C4O)cc(O)cc3C(C(=O)O)NC2=O)OC(CO)C(O)C1O (stereo not given) [Teicoplanin],-0.99
14,CN(C)CCOc1ccc(/C(=C(/CCCl)c2ccccc2)c2ccccc2)cc1 [Toremifene Citrate],-1.18
15,COCCCOc1ccnc(C[S+]([O-])c2nc3ccccc3[nH]2)c1C (stereo not given) [Rabeprazole],-0.81
16,CC(C)[C@H]1CC[C@H](C(=O)N[C@H](Cc2ccccc2)C(=O)O)CC1 [Nateglinide],-0.85
17,CN(C)CCC[C@@]1(c2ccc(F)cc2)OCc2cc(C#N)ccc21 [Escitalopram Oxalate],1.15
18,Nc1nnc(-c2cccc(Cl)c2Cl)c(N)n1 [Lamotrigine],-1.13
19,CC1(C)S[C@@H]2[C@H](NC(=O)[C@H](NC(=O)N3CCN(S(C)(=O)=O)C3=O)c3ccccc3)C(=O)N2[C@H]1C(=O)O [Mezlocillin Sodium],0.2
20,Clc1ccc(C(Cn2ccnc2)OCc2c(Cl)cccc2Cl)c(Cl)c1 (stereo not given) [Isoconazole nitrate],-7.83

row,Structure (SMILES),z-score of prototroph abundance
1,CO/N=C(\C(=O)N[C@@H]1C(=O)N2C(C(=O)O)=C(CSC(=O)c3ccco3)CS[C@H]12)c1csc(N)n1 [Ceftiofur HCl],-0.76
2,C[C@@H]1CN(c2c(F)c(N)c3c(=O)c(C(=O)O)cn(C4CC4)c3c2F)C[C@H](C)N1 [Sparfloxacin],0.52
3,CN(C)CCc1c[nH]c2ccc(Cn3cncn3)cc12 [Rizatriptan Benzoate],0.05
4,CNS(=O)(=O)CCc1ccc2[nH]cc(C3CCN(C)CC3)c2c1 [Naratriptan HCl],0.15
5,N=C(N)NS(=O)(=O)c1ccc(N)cc1 [Sulfaguanidine],1.31
6,O=C(c1ccccc1)c1ccc2n1CCC2C(=O)O (stereo not given) [Ketorolac tromethamine salt],0.48
7,CC1(C)S[C@@H]2[C@H](NC(=O)Cc3ccccc3)C(=O)N2[C@H]1C(=O)O [Benzathine penicilline],0.52
8,C=CC[N+]1([C@H]2C[C@H]3[C@@H]4CC[C@H]5C[C@H](O)[C@@H](N6CCOCC6)C[C@]5(C)[C@H]4CC[C@]3(C)[C@H]2OC(C)=O)CCCC1 [Rocuronium Bromide],0.88
9,Nc1ccc(S(=O)(=O)Nc2ncccn2)cc1 [Sodium sulfadiazine],-0.25
10,CCCN1CCCC[C@H]1C(=O)Nc1c(C)cccc1C [Ropivacaine HCl],-0.38
11,CN(C)CCc1c[nH]c2ccc(CS(=O)(=O)N3CCCC3)cc12 [Almotriptan Malate],0.66
12,CC(=O)Oc1ccccc1C(=O)O [Aspirin],-0.19
13,CN1CCc2cc3c(cc2C(=O)Cc2ccc4c(c2C1)OCO4)OCO3 [Protopine],-0.56
14,CN[C@H](CC(C)C)C(=O)N[C@H]1C(=O)N[C@@H](CC(N)=O)C(=O)N[C@H]2C(=O)N[C@H]3C(=O)N[C@H](C(=O)N[C@H](C(=O)O)c4cc(O)cc(O)c4-c4cc3ccc4O)[C@H](O)c3ccc(c(Cl)c3)Oc3cc2cc(c3O[C@@H]2O[C@H](CO)[C@@H](O)[C@H](O)[C@H]2O[C@H]2C[C@](C)(N)[C@H](O)[C@H](C)O2)Oc2ccc(cc2Cl)[C@H]1O [Vancomycin HCl],0
15,CCCCCCCCN=C(N)NC(N)=NCc1ccc(Cl)c(Cl)c1 [Olanexidine Hydrochloride semihydrate],-19.3
16,CC(C)COCC(CN(Cc1ccccc1)c1ccccc1)N1CCCC1 (stereo not given) [Bepridil hydrochloride],-1.24
17,C#CCC(Cc1cnc2nc(N)nc(N)c2n1)c1ccc(C(=O)N[C@@H](CCC(=O)O)C(=O)O)cc1 (stereo not given in full) [Pralatrexate],0.41
18,O=C(Cn1cnnn1)N[C@@H]1C(=O)N2C(C(=O)O)=C(CSc3nncs3)CS[C@H]12 [Ceftezole],0.89
19,O=C1[C@@H]2[C@H]3CC[C@H](C3)[C@@H]2C(=O)N1C[C@@H]1CCCC[C@H]1CN1CCN(c2nsc3ccccc23)CC1 [lurasidone],0.9
20,CC(C(=O)O)c1ccc2c(c1)Cc1cccnc1O2 (stereo not given) [Pranoprofen],0.32

# Source: the supplement of paper PMC8975748
